Measurements from PubChem BioAssay (EPA / NIEHS).
Calls of active or inactive are those of the source. Rule for the calls: active = hit-call score of the fitted dose curve at least 0.9, where 1 is the maximum; inactive = score below 0.9.

Assay: CCTE_Shafer_MEA_acute_per_network_burst_spike_number_std: CCTE's Neural Acute Assay for Standard Deviation of Number of Spikes in a Network Burst, Shafer Lab (AID 2284020);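 note: fitted for decrease in spike-number SD versus DMSO so actives lower it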
Experimental: CCTE_Shafer_MEA_acute assay is conducted using Axion Biosystems 48 well microelectrode array (MEA) plates and Maestro recording system. Each well of the MEA plate contains a grid of 16 microelectrodes embedded in the culture surface. Electrically active cells, such as neurons, can be cultured over the electrodes, and electrical activity in these cells can be recorded extracellularly. The spontaneous firing of neurons is captured from each electrode on a microsecond timescale providing both temporally and spatially precise data. […] The CCTE_Shafer_MEA_acute assay uses primary cultures of rat cortical neurons. As these cultures mature over time, neural networks develop functional activity and form cohesive networks in which electrical activity can be highly coordinated. Baseline 40-minute recordings are made on days post-plating 13 or 15, followed by a secondary 40-minute recording after chemical exposure.CCTE_Shafer_MEA_acute_per_network_burst_spike_number_std is a component of the CCTE_Shafer_MEA_acute assay. It measures the standard deviation of the number of spikes (action potential firings) in a network burst (temporally-clustered group of spikes across multiple electrodes) during a recording in a microelectrode array (MEA) using Axion Biosystems Maestro 768 channel amplifier with the AxIS adaptive spike detector. The recordings before and after chemical treatment are used to calculate a percent change in the standard deviation of the number of spikes in network bursts in each well.Data from the assay component CCTE_Shafer_MEA_acute_burst_spike_number_std was analyzed into 1 assay endpoint. This assay endpoint, CCTE_Shafer_MEA_acute_burst_spike_number_std, was analyzed in the negative analysis fitting direction relative to DMSO as the negative control and baseline of activity. Using a type of functional reporter, gain or loss-of-signal activity can be used to understand electrical activity.
Spontaneous activity in the cortical cultures was recorded using an Axion Biosystems Maestro 768 channel amplifier and Axion Integrated Studios (AxIS) v1.8 (or later) software. The amplifier recorded from all channels simultaneously (gain = 1200 x; sampling rate = 12.5 kHz/channel): raw signals were filtered with a Butterworth band-pass filter (300-5000 Hz), which filters out slower local field potentials leaving only fast potentials, i.e., "spikes", arising from extracellular currents associated with action potentials (Pine 2006; Wheeler and Nam 2011). On-line spike detection of filtered signals was conducted with the AxIS adaptive spike detector, using a threshold of 8x the root mean squared (rms) noise on each channel. Any electrodes with rms noise levels greater than 5 uV were grounded (e.g., no data were recorded). Once grounded, an electrode was grounded for the duration of the experiment. All recordings were conducted at 37 C. Wells were deemed usable if on the day of the exposure >/= 10 electrodes were active (defined as >/= 5 spikes/min). On DIV 13 or 15, a minimum of three wells from one cortical culture preparation were treated with each compound (0.03-40 uM). Prior to recording baseline activity, each mwMEA plate was placed in the Maestro at 37 C and allowed to sit for 20 min while firing rates stabilized. Baseline activity (40 min) was recorded before the addition of each compound. An additional 40 min of spontaneous activity was recorded in the presence of each compound. Changes in network parameters relative to baseline were assessed following compound treatment.

Row | Structure (SMILES) | outcome | AC50
1 | CCC1(c2ccccc2)C(=O)N=C(O)NC1=O (stereo unspecified) | inactive | 
2 | ClC1=C(Cl)C2(Cl)C3C(Cl)C(Cl)CC3C1(Cl)C2(Cl)Cl (stereo unspecified) | inactive | 
3 | ClC(Cl)(Cl)c1ccccc1 | inactive | 
4 | Cc1ccc(N)cc1N | inactive | 
5 | CCCCC(CC)COP(=O)(Oc1ccccc1)Oc1ccccc1 (stereo unspecified) | inactive | 
6 | CC(C)(C)c1ccccc1OP(=O)(Oc1ccccc1)Oc1ccccc1 |  | 5 µM (active)
7 | CCC(C)(C)c1ccc(O)cc1 |  | 8.27 µM (active)
8 | COCCOCCO | inactive | 
9 | CC(Cl)(Cl)C(=O)O | inactive | 
10 | COP(=O)(CCC(=O)NCO)OC | inactive | 
11 | CCOc1ccc(C(C)(C)COCc2cccc(Oc3ccccc3)c2)cc1 | inactive | 
12 | c1ccc2c(c1)Nc1ccccc1S2 |  | 27.3 µM (active)
13 | CCOP(=S)(Oc1ccc([N+](=O)[O-])cc1)c1ccccc1 (stereo unspecified) | inactive | 
14 | O=C(O)C1C(C(=O)O)C2(Cl)C(Cl)=C(Cl)C1(Cl)C2(Cl)Cl (stereo unspecified) | inactive | 
15 | [N-]=[N+]=[N-] | inactive | 
16 | Nc1ccc2ccccc2c1 | inactive | 
